Laboratory results from PubChem BioAssay AID1159580 (chemical genetic matrix, 2015).
Hit rate of the full screen: of about 5,500 compounds, about 2,000 (36%) were called active. Another 18% or so got no clear call; they are omitted. No stated cut-off is given here; in the data, active means normalized growth mostly below about 0.91 (no sharp cut-off); inconclusive means no clear call, values can overlap the other calls; inactive means mostly above about 0.92. The list shows a part of the results.

Experiment: chemical genetic growth profiling, strain panel (AID 1159580);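 further: tested at 20 µM; growth read once vehicle control cultures reached saturation at 30 °C; 1 = growth at the plate median or of vehicle wells; lower values mean less growth of the strain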
Conditions: S. cerevisiae deletion strains, growth OD

Measured: normalized growth

COC(=O)/C(C)=C\CC12OC(C)(C)C3CC(C=C4C(=O)c5c(OC)c6c(c(CC=C(C)C)c5OC431)OC(C)(CCC=C(C)C)C=C6)C2=O (centres undefined)
inactive: locus YAL021C, strain ccr4, hits give low values 0.991 | locus YAL026C, strain drs2, hits give low values 1.02 | locus YAL030W, strain snc1, hits give low values 1.03 | locus YBL061C, strain skt5, hits give low values 1.02 | locus YBR009C, strain hhf1, hits give low values 0.999 | locus YBR021W, strain FUR4, hits give low values 1.03 | locus YBR023C, strain chs3, hits give low values 1.01 | locus YBR171W, strain sec66, hits give low values 1.03 | locus YBR229C, strain ROT2, hits give low values 1.01 | locus YBR231C, strain swc5, hits give low values 1.03 | locus YBR279W, strain paf1, hits give low values 1.01 | locus YCL011C, strain gbp2, hits give low values 1.02 | locus YCL016C, strain dcc1, hits give low values 1.01 | locus YCL029C, strain bik1, hits give low values 0.983 | locus YCL061C, strain MRC1, hits give low values 1.01 | locus YCL069W, strain vba3, hits give low values 1.02 | locus YCR088W, strain abp1, hits give low values 1.02 | locus YDL005C, strain med2, hits give low values 1.03 | locus YDL035C, strain GPR1, hits give low values 0.964 | locus YDL040C, strain nat1, hits give low values 1.01 | locus YDL074C, strain BRE1, hits give low values 0.963 | locus YDL101C, strain DUN1, hits give low values 1.01 | locus YDL185W, strain tfp1, hits give low values 1.01 | locus YDL192W, strain arf1, hits give low values 0.987 | locus YDR001C, strain nth1, hits give low values 1.02 | locus YDR069C, strain doa4, hits give low values 1.03 | locus YDR101C, strain arx1, hits give low values 0.989 | locus YDR137W, strain rgp1, hits give low values 0.946 | locus YDR150W, strain NUM1, hits give low values 1.01 | locus YDR159W, strain sac3, hits give low values 1.06 | locus YDR162C, strain NBP2, hits give low values 0.941 | locus YDR195W, strain ref2 1.02 | locus YDR297W, strain sur2, hits give low values 1.04 | locus YDR318W, strain mcm21, hits give low values 0.982 | locus YDR334W, strain swr1, hits give low values 1.02 | locus YDR335W, strain msn5, hits give low values 1.02 | locus YDR388W, hits give low values 0.985 | locus YDR392W, strain spt3, hits give low values 0.966 | locus YDR502C, strain sam2, hits give low values 0.979 | locus YEL003W, strain gim4, hits give low values 1.01 | locus YEL037C, strain rad23, hits give low values 1.01 | locus YEL061C, strain CIN8 (second series), hits give low values 1.02 | locus YEL061C, strain CIN8, hits give low values 1 | locus YER015W, strain faa2, hits give low values 1.02 | locus YER016W, strain bim1, hits give low values 1.01 | locus YER110C, hits give low values 0.988 | locus YER111C, strain swi4, hits give low values 1.02 | locus YER155C, strain BEM2 (second series), hits give low values 1.02 | locus YER155C, strain BEM2, hits give low values 1.01 | locus YER167W, strain BCK2, hits give low values 0.993 | locus YFR010W, strain ubp6, hits give low values 1.03 | locus YGL078C, strain dbp3, hits give low values 0.989 | locus YGL086W, strain mad1, hits give low values 0.974 | locus YGL167C, strain pmr1, hits give low values 1.02 | locus YGL173C, strain kem1, hits give low values 1.02 | locus YGL227W, strain vid30, hits give low values 1.02 | locus YGL240W, strain doc1, hits give low values 1.02 | locus YGL248W, strain PDE1, hits give low values 0.986 | locus YGL253W, strain hxk2, hits give low values 1.01 | locus YGR135W, strain pre9, hits give low values 0.997 | locus YGR252W, strain gcn5, hits give low values 0.987 | locus YHR013C, strain ard1, hits give low values 0.996 | locus YHR027C, strain rpn1, hits give low values 1.02 | locus YHR030C, strain SLT2, hits give low values 1 | locus YHR079C, strain IRE1 (second series), hits give low values 1 | locus YHR094C, strain hxt1, hits give low values 1.01 | locus YHR129C, strain ARP1, hits give low values 0.985 | locus YHR142W, strain chs7, hits give low values 1.04 | locus YHR200W, strain rpn10, hits give low values 0.991 | locus YIL066C, strain RNR3, hits give low values 0.96 | locus YIL073C, strain SPO22, hits give low values 0.878 | locus YIL125W, strain kgd1, hits give low values 0.992 | locus YIR030C, strain dcg1, hits give low values 0.989 | locus YJL092W, strain hpr5, hits give low values 1.02 | locus YJL095W, strain BCK1 (second series), hits give low values 1.01 | locus YJL095W, strain BCK1, hits give low values 0.961 | locus YJL115W, strain asf1, hits give low values 1.03 | locus YJL129C, strain trk1, hits give low values 0.987 | locus YJL134W, strain LCB3, hits give low values 1 | locus YJL154C, strain vps35, hits give low values 1.02 | locus YJL164C, strain tpk1, hits give low values 0.988 | locus YJL166W, strain qcr8, hits give low values 1.01 | locus YJL168C, strain set2, hits give low values 0.982 | locus YJL187C, strain SWE1 (second series), hits give low values 0.976 | locus YJL187C, strain SWE1, hits give low values 1.01 | locus YJR043C, strain POL32, hits give low values 0.998 | locus YJR075W, strain HOC1, hits give low values 0.999 | locus YKL009W, strain mrt4, hits give low values 0.964 | locus YKL068W, hits give low values 0.992 | locus YKL085W, strain MDH1 (second series), hits give low values 0.993 | locus YKL085W, strain MDH1, hits give low values 0.993 | locus YKL160W, strain elf1, hits give low values 1.02 | locus YKR001C, strain vps1, hits give low values 0.97 | locus YKR026C, strain gcn3, hits give low values 1.02 | locus YKR091W, strain srl3, hits give low values 1.01 | locus YLL001W, strain dnm1, hits give low values 1 | locus YLL026W, hits give low values 1.01 | locus YLL041C, strain sdh2, hits give low values 1.02 | locus YLR027C, strain aat2, hits give low values 1.01 | locus YLR039C, strain RIC1, hits give low values 0.893 | locus YLR058C, strain SHM2, hits give low values 0.993 | locus YLR102C, strain apc9, hits give low values 1 | locus YLR221C, strain rsa3, hits give low values 1.02 | locus YLR258W, strain gsy2, hits give low values 1.03 | locus YLR262C, strain YPT6 (second series), hits give low values 0.993 | locus YLR262C, strain YPT6, hits give low values 0.986 | locus YLR268W, strain sec22, hits give low values 0.961 | locus YLR320W, strain mms22, hits give low values 1.01 | locus YLR330W, strain CHS5, hits give low values 1.01 | locus YLR342W, strain FKS1 (second series), hits give low values 0.977 | locus YLR342W, strain FKS1, hits give low values 1.03 | locus YLR357W, strain rsc2, hits give low values 1.01 | locus YLR370C, strain arc18, hits give low values 1.01 | locus YLR371W, strain rom2, hits give low values 1.02 | locus YLR384C, strain iki3, hits give low values 1.01 | locus YLR418C, strain cdc73, hits give low values 0.941 | locus YML016C, strain PPZ1, hits give low values 0.994 | locus YML032C, strain rad52, hits give low values 1 | locus YML120C, strain ndi1, hits give low values 1.01 | locus YML124C, strain tub3, hits give low values 0.994 | locus YMR058W, strain fet3, hits give low values 1.02 | locus YMR078C, strain ctf18, hits give low values 0.999 | locus YMR125W, strain sto1, hits give low values 1.02 | locus YMR129W, hits give low values 1.02 | locus YMR205C, strain PFK2, hits give low values 0.993 | locus YMR223W, strain ubp8, hits give low values 0.981 | locus YMR231W, strain pep5, hits give low values 0.99 | locus YMR263W, strain SAP30, hits give low values 1 | locus YMR307W, strain GAS1, hits give low values 1.08 | locus YNL067W, strain RPL9B, hits give low values 0.988 | locus YNL071W, strain lat1, hits give low values 1.02 | locus YNL128W, strain TEP1, hits give low values 0.991 | locus YNL209W, strain ssb2, hits give low values 1.01 | locus YNL233W, strain BNI4, hits give low values 0.988 | locus YNL248C, strain rpa49, hits give low values 1.03 | locus YNL250W, strain rad50, hits give low values 0.985 | locus YNL271C, strain bni1, hits give low values 0.982 | locus YNL298W, strain CLA4, hits give low values 0.976 | locus YNL307C, strain MCK1, hits give low values 0.997 | locus YNL322C, strain KRE1 (second series), hits give low values 1.01 | locus YNL322C, strain KRE1, hits give low values 1 | locus YNR049C, strain mso1, hits give low values 1.02 | locus YNR052C, strain pop2, hits give low values 0.983 | locus YOL012C, strain htz1 0.825 | locus YOL147C, strain pex11, hits give low values 0.991 | locus YOR001W, strain rrp6, hits give low values 1.03 | locus YOR061W, strain CKA2, hits give low values 0.984 | locus YOR069W, strain VPS5, hits give low values 0.996 | locus YOR070C, strain gyp1, hits give low values 1 | locus YOR080W, strain dia2, hits give low values 1.02 | locus YOR083W, strain WHI5, hits give low values 0.99 | locus YOR106W, strain vam3, hits give low values 1 | locus YOR136W, strain idh2, hits give low values 0.994 | locus YOR144C, strain elg1, hits give low values 0.995 | locus YOR184W, strain ser1, hits give low values 0.978 | locus YOR265W, strain rbl2, hits give low values 1.01 | locus YOR270C, strain vph1, hits give low values 1.05 | locus YOR290C, strain snf2, hits give low values 0.991 | locus YOR316C, strain cot1, hits give low values 0.986 | locus YPL051W, strain arl3, hits give low values 0.995 | locus YPL078C, strain atp4, hits give low values 1.03 | locus YPL106C, strain sse1, hits give low values 1.01 | locus YPL240C, strain hsp82, hits give low values 1.02 | locus YPL241C, strain CIN2, hits give low values 1 | locus YPR119W, strain clb2, hits give low values 0.992 | locus YPR141C, strain kar3, hits give low values 0.985 | locus YPR163C, strain tif3, hits give low values 0.975 | locus YPR167C, strain met16, hits give low values 0.972 | strain wtn01, hits give low values 0.984
